In the GenesisPotency data set:
Out of some 290,000 compounds screened, about 3,000 (1%) were called active. No stated cut-off is given here; in the data, active means inhibition mostly above about 36% (no sharp cut-off); inactive means mostly below about 34%. Shown is part of a subset that was picked to be rich in actives.

Target: T1, Nucleotide-binding oligomerization domain-containing protein 1, Homo sapiens (UniProt Q9Y239)
T1 sequence (whole entry): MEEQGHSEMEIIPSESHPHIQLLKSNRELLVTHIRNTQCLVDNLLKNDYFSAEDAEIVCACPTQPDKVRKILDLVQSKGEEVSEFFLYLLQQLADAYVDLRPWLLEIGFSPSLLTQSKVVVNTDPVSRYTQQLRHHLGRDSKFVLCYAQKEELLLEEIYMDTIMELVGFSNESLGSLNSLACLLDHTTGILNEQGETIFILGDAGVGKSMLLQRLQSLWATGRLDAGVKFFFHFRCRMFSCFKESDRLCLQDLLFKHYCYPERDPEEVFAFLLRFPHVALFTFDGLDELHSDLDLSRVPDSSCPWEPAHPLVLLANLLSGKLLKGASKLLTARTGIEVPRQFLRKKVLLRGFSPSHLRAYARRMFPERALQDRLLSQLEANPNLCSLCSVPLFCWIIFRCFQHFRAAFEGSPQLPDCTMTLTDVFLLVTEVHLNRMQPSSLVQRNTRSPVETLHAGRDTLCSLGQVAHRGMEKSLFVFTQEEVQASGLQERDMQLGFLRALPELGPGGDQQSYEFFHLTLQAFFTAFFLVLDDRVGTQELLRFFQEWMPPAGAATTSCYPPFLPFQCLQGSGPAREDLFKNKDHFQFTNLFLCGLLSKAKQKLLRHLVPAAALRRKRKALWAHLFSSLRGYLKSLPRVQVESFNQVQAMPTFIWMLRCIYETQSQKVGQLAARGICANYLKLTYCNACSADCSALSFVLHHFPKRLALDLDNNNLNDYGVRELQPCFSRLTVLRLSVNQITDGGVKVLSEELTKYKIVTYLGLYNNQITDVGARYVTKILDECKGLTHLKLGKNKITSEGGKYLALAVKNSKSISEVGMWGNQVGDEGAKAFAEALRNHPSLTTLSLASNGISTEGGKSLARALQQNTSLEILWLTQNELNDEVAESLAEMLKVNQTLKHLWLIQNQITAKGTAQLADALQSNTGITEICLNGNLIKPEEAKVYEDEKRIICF
Experiment: inhibition of NOD1-driven NF-kB reporter – cell-based, luminescence, uHTS, primary screen (AID 1578)

Compound | outcome
CC1CC(C)CN(C(=O)/C=C/c2ccc([N+](=O)[O-])s2)C1 (stereo unspecified) | active
CCCc1nnc(NC(=O)c2nc(S(=O)(=O)Cc3ccc(C)cc3)ncc2Cl)s1 | active
O=c1cc(C(F)(F)F)nc(SCc2cccc3ccccc23)[nH]1 | active
CCOC(=O)N1CCN(C(=O)c2ccc(Cn3c(=S)[nH]c4cc5c(cc4c3=O)OCO5)cc2)CC1 | active
O=C(Nc1ccccc1C(=O)O)c1cc(S(=O)(=O)N2CCCCC2)c(Cl)cc1Cl | active
Cc1ccc(N=c2oc3cc(O)ccc3cc2C(N)=O)cc1 | active
COc1ccc2ncn(-c3ccccc3)c2c1 | active
CC[n+]1c(C=C2C=C(C)OC(C)=C2)sc2ccccc21.[Cl-] | active
COc1ccc(-c2cc3nc(CCl)[nH]c(=O)c3s2)cc1 | active
CCOC(=O)c1c(-c2ccccc2)oc2cc(Br)c(O)c(C=O)c12 | active
Cc1ccc(-c2csc(NC(=O)c3ccc4c(=O)n5c(nc4c3)CCCCC5)n2)cc1 | active
CCOC(=O)c1sc(NC(=O)CSc2nc3c(cc2C#N)CCCCCC3)c(C#N)c1C | active
O=C(Nc1ccc(Cl)cn1)C1CCN(c2ncnc3c2nc2n3CCCCC2)CC1 | active
C/C(=N\NC(=O)C1COc2ccccc2O1)c1ccccn1 (stereo unspecified) | active
COc1ccc(-c2nn(-c3ccccc3)cc2/C=N/NC(=O)c2ccc(Br)o2)cc1 | active
Cc1cc(NC(=O)c2cccs2)n(-c2nc3ccccc3[nH]2)n1 | active
O=C(Nc1nc2ccc([N+](=O)[O-])cc2s1)c1ccc(S(=O)(=O)N2CCCc3ccccc32)cc1 | active
CC(C)(C)c1ccc(-c2noc(CCC(N)=O)n2)cc1 | active
O=C(NNC(=O)c1ccccc1OCc1ccc(F)cc1)c1ccccc1O | active
CC(C)(C)C1CCC2(CC1)C(C#N)=C(SCC(=O)Nc1ccccc1)NC(=O)C2C#N (stereo unspecified) | active
CCS(=O)(=O)c1ncc(Cl)c(C(=O)Nc2ccc(S(=O)(=O)N(C)c3ccccc3)cc2)n1 | active
O=C(CCl)N1c2ccccc2OCC1c1ccccc1 (stereo unspecified) | active
O=C(Nc1ccc(CN2CCOCC2)cc1)c1ccc(-c2ccc(Cl)cc2Cl)o1 | active
COc1ccc(-c2cc(C)no2)cc1S(=O)(=O)N1CCN(c2ccccc2F)CC1 | active

Compound | outcome
CCOc1ccc(/C=C/C(O)=C2/C(=O)N(C)C3(C)CC2c2ccccc2O3)cc1OC (stereo unspecified) | active
Cn1cc([N+](=O)[O-])c(C(=O)Nc2nc(-c3ccc(Cl)cc3)cs2)n1 | active
CCC1CCCCN1S(=O)(=O)c1ccc(C(=O)Nc2nnc(-c3ccccc3Cl)o2)cc1 (stereo unspecified) | active
c1ccc(CNc2ncnc3ccccc23)cc1 | inactive
N#Cc1c(NC(=O)CSc2ncn[nH]2)sc2c1CCCC2 | active
CC(=O)c1c(C)[nH]c(C(=O)COC(=O)c2cccc(S(=O)(=O)N(C)c3ccccc3)c2)c1C | active
N#C/C(=C(/O)COC(=O)CSc1ccc2ccccc2c1)c1nc2ccccc2[nH]1 | active
Cc1cccc(NC(=O)/C=C/c2ccc([N+](=O)[O-])s2)c1 | active
O=C(NCc1cccnc1)/C(=C/c1ccc(-c2ccc(Cl)cc2)o1)S(=O)(=O)c1ccccc1 | active
COc1ccccc1-c1nnc(Sc2nc([N+](=O)[O-])nn2C)o1 | active
COc1ccc(-n2nnnc2S(=O)(=O)CC(=O)N2CCCCC2)cc1 | active
Cc1ccc(C)c(NC(=O)c2ccccc2NS(=O)(=O)c2cc([N+](=O)[O-])ccc2C)c1 | active
CCOC(=O)C1=C(C)N=c2s/c(=C/c3cccc([N+](=O)[O-])c3O)c(=O)n2C1c1ccccc1 (stereo unspecified) | active
O=[N+]([O-])c1cccc(S(=O)(=O)Nc2nc3ccccc3nc2Nc2cccc(S(=O)(=O)N3CCCCC3)c2)c1 | active
O=C(Nc1cc(S(=O)(=O)Nc2ccccc2Cl)ccc1O)c1cc2c(s1)CCCC2 | active
CC(=O)N1CCCc2cc(S(=O)(=O)N3CCCC(C(=O)N4CCN(c5cccc(Cl)c5)CC4)C3)ccc21 (stereo unspecified) | active
COC(=O)CCn1nnc(-c2ccc(C(C)C)cc2)n1 | active
COc1ccc2sc3c(=O)[nH]c4ccccc4c3c2c1 | active
COc1ccc2cc3c(N)nn(C(=O)c4ccc(F)cc4)c3nc2c1 | active
Cc1cc(C(=O)N/N=C/c2cc(Br)ccc2OC(=O)c2ccccc2)n[nH]1 | active
COc1cccc(CNc2ncnc3cc(Cl)ccc23)c1 | active
Cn1c2c(c(=O)n(C)c1=O)C(C(F)(F)F)(C(F)(F)F)N=C(c1ccc(Cl)cc1)N2 | active
Cc1ccc(C(=O)NC(=C(Cl)Cl)S(=O)(=O)c2ccccc2)cc1 | active
COc1ccc(CC(=O)Nc2cccc(-c3nnc(-c4ccc(C)cc4)o3)c2)cc1OC | active

Compound | outcome
Cc1ccc(Cl)cc1N1CCN(C(=O)CSc2nnc3n2C(C)(C)Cc2ccccc2-3)CC1 | active
CCOC(=O)c1ccc(NC(=O)c2ccc(C)c(S(=O)(=O)N3CCOCC3)c2)cc1 | active
O=C(NC(NC(=S)Nc1ccc(Cl)cc1Cl)C(Cl)(Cl)Cl)c1cccc([N+](=O)[O-])c1 (stereo unspecified) | active
COc1ccc(Cn2c(O)c(C=Nc3ccccc3C(=O)O)c3ccccc3c2=O)cc1 | active
CC(C)Cn1c(N)c(C(=O)CSc2ccc3c(c2)OCCO3)c(=O)n(C)c1=O | active
O=C(/C=C/c1ccco1)Oc1cc(Br)cc(/C=N/NC(=O)c2ccccc2O)c1 | active
O=[N+]([O-])c1ccc(NC(=S)NCCc2ccc(Cl)cc2)cc1 | active
CC(C)n1c(CN(C)Cc2ccccc2)nc2c1c(=O)n(C)c(=O)n2C | active
O=C(COC(=O)c1ccccc1C(=O)c1ccc(Cl)c([N+](=O)[O-])c1)NC1CC1 | active
C=CCn1c(SCC(=O)Nc2sccc2C(N)=O)nc2sc(CC)cc2c1=O | active
CN(c1ccccc1)S(=O)(=O)c1cccc(NC(=O)c2cc(=O)c3ccccc3o2)c1 | active
Cc1nnc(N2CCCC(C(=O)Nc3cc(F)ccc3F)C2)c2nn(-c3ccccc3)c(C)c12 (stereo unspecified) | active
C/C(=N\NC(=O)c1cccc2ccccc12)c1ccccn1 | active
Cc1ccc(NC(=O)CSc2nn(-c3ccccc3)c(=S)s2)cc1S(=O)(=O)N(C)C | active
O=C(Nc1nnc(-c2ccc3c(c2)OCCO3)o1)c1ccc(Cc2ccccc2)cc1 | active
CCN(c1ccc(OC)cc1)c1ncnc2nc[nH]c12 | active
CCc1nnc(NC(=O)c2nc(S(=O)(=O)Cc3ccc(C)cc3)ncc2Cl)s1 | active
O=C(Nc1nnc(-c2ccc3c(c2)CCCC3)o1)c1ccc(Cl)cc1Cl | active
Br.CCCCCCCCn1ccc(=N)cc1 | active
CNC(=O)c1nnsc1S(=O)(=O)c1ccc(Cl)cc1 | active
Cc1ccc(C(=O)Sc2cccccc2=O)cc1 | active
Cn1cc([N+](=O)[O-])c(C(=O)Nc2cc(Oc3ccccc3)cc([N+](=O)[O-])c2)n1 | active
COc1ccc(-c2cc(C(F)(F)F)nc(S(=O)(=O)CCCC(=O)Nc3cccnc3Cl)n2)cc1OC | active
